Dicer inh = blocks human Dicer maturation of pre-miR-21; Q9UPY3; cat-ELCCA pre-miR-21 Dicer processing, chemiluminescence; stronger effect = higher value; z-score at 25 µM; actives 6% (n = 47,000); AID 1347074; in the data active = z-score above about 3, passing the limit was not always enough;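 also: plate controls were vehicle for no effect and no enzyme for full effect; higher signal means more uncleaved substrate so more Dicer inhibition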
An asterisk follows results filed as active. Shown is part of a subset that was picked to be rich in hits.

What do the screens show for `Cc1cc(S(=O)(=O)Oc2c(Cl)cccc2Cl)cc(C)c1F`?
Dicer inh: -0.24

How did COc1ccc(/C(C#N)=C2C=C(Br)/C(=N/O)C=C\2Cl)cc1 do in these assays?
Dicer inh: 7.1

Results for CS(=O)(=NS(=O)(=O)c1ccc(-c2ccccn2)s1)c1ccc(Cl)cc1 (centres undefined) ?
Dicer inh: 0.15

Results for CCn1c(NCCCO)nc2c1c(=O)[nH]c(=O)n2C ?
Dicer inh: 0.94

How did Cc1ccc2c(c1)-c1cc(C)nn1C(c1ccc(O)c(O)c1)N2 (centres undefined) do in these assays?
Dicer inh: 3.5*

What do the screens show for `O=C1CCC2C(=O)N(CC(=O)N3CCCC3)C(=O)C2C1` (centres undefined)?
Dicer inh: -0.13

What do the screens show for `Cc1cccc(Cl)c1NC(=S)NN`?
Dicer inh: 1.1

Results for COC(=O)c1ccc(C2Oc3ccccc3C3CC(c4cccs4)=NN32)cc1 (centres undefined) ?
Dicer inh: 1.7

Results for COc1c(Cl)cccc1-c1cn2ccc(C)cc2n1 ?
Dicer inh: 5.9*

Results for CC(C)C1CC(=O)C=C2CCCCC21 (centres undefined) ?
Dicer inh: -1.8

What do the screens show for `CC(=O)N(CC(O)CN(C(C)=O)c1c(I)c(C(=O)NCC(O)CO)c(I)c(C(=O)NCC(O)CO)c1I)c1c(I)c(C(=O)NCC(O)CO)c(I)c(C(=O)NCC(O)CO)c1I` (centres undefined)?
Dicer inh: 0.63

What do the screens show for `CCOC(=O)c1cnn(C(=O)c2ccc(C(F)(F)F)cc2)c1N`?
Dicer inh: -1.8

How did CSC1=C(C#N)C(c2ccc(Cl)cc2)CC(=O)N1 (centres undefined) do in these assays?
Dicer inh: -0.11

What do the screens show for `O=C(NC(=O)c1cccc(=O)o1)Oc1ccccc1`?
Dicer inh: -0.27

How did CCOC(=O)c1cc(NC(=O)Nc2cccc(Cl)c2)ccc1Oc1cncc(Cl)c1 do in these assays?
Dicer inh: 0.38

How did CCOC(=O)Cn1c(C)nc2ccccc21 do in these assays?
Dicer inh: 4.7*

What do the screens show for `C=C(C)C1CC=C(C(=O)O)CC1` (centres undefined)?
Dicer inh: -1.5

Results for Cc1ccc(N2C(=O)CC(=O)N(c3ccc(C)c(C)c3)C2=S)cc1C ?
Dicer inh: 0.05

What do the screens show for `COc1ccc(COC(=O)C2=C(C)NC3=C(C(=O)CC(C)(C)C3)C2c2ccc(OC)cc2)cc1` (centres undefined)?
Dicer inh: 3.5*

Results for Cn1cc(C(=O)Nc2cc(C(F)(F)F)cc(C(F)(F)F)c2)c(C(F)(F)F)n1 ?
Dicer inh: 2.3

What do the screens show for `CC(=O)Oc1ccc(C2C(C(=O)OCC(C)C)=C(C)NC3=C2C(=O)CC(c2ccccc2)C3)cc1` (centres undefined)?
Dicer inh: 7*

What do the screens show for `CCCCc1c(O)nc2sc3ccccc3n2c1=O`?
Dicer inh: 0.25

What do the screens show for `Cc1nn(Cc2nnn(CC(=O)N/N=C/c3ccc(Cl)cc3)n2)c(C)c1Br`?
Dicer inh: 0.01

How did Cc1nnc(N2C(=O)C(O)=C(C(=O)c3ccco3)C2c2ccccc2)s1 (centres undefined) do in these assays?
Dicer inh: 1.2

How did CCCn1c(=O)c(C)cn2nc(N)nc12 do in these assays?
Dicer inh: 1.2

How did CC1(C)CC(=O)C2=C(C1)OC1=C(C2)C(=O)CC(C)(C)C1 do in these assays?
Dicer inh: 0.85

Results for COC(=O)c1cn(CC(=O)N2CCOCC2)c2ccccc12 ?
Dicer inh: 6*

Results for Cc1csc2sc(-c3ccnc(SCc4ccccc4)n3)c(C)c12 ?
Dicer inh: 0.18

What do the screens show for `Cc1cc(C)n2c(SC(CNS(=O)(=O)c3ccccc3)c3ccccc3)nnc2n1` (centres undefined)?
Dicer inh: 2.2

How did COc1ccc(Oc2ccc([N+](=O)[O-])cc2C(=O)NNC(=O)c2ccc(Cl)cc2Cl)cc1 do in these assays?
Dicer inh: 4.8*

Results for COc1ccc(C)cc1Nc1nc(C)cc(C)c1C#N ?
Dicer inh: 22

How did CC(C)(C)c1ccc(Oc2coc3cc(O)ccc3c2=O)cc1 do in these assays?
Dicer inh: -1.3

What do the screens show for `COc1cc(C2N=C(N)Nc3nc4ccccc4n32)ccc1O` (centres undefined)?
Dicer inh: 5.9*

How did CCc1ccc(CN(C(=O)c2oc3ccccc3c2C)C2CCS(=O)(=O)C2)cc1 (centres undefined) do in these assays?
Dicer inh: 3.6*

Results for Cc1cc(C(=O)OCC(=O)N2c3ccccc3Sc3ccccc32)c2ccccc2n1 ?
Dicer inh: 2

What do the screens show for `O=C(C1Cc2ccccc2C1)N1CCOCC1`?
Dicer inh: 7.3*

What do the screens show for `CSC(=CC(=O)c1ccc(Cl)cc1)SC`?
Dicer inh: -0.68

Results for N#CC1=C(SCc2ccccc2)NC(=O)CC1c1ccc(O)cc1 (centres undefined) ?
Dicer inh: 2.6

How did COC(=O)Cn1nnc(N2CCOCC2)n1 do in these assays?
Dicer inh: 0.53

What do the screens show for `OC(CCN1CCCCC1)(c1ccccc1)c1ccccc1`?
Dicer inh: 0.15

Results for COc1ccc(Oc2sccc2[N+](=O)[O-])cc1 ?
Dicer inh: 0.72

How did COc1cc(C2Nc3cccc4cccc(c34)N2)ccc1OCc1ccccc1 do in these assays?
Dicer inh: 2.9

What do the screens show for `COc1ccc(C2Oc3ccccc3C3CC(c4ccc(C)o4)=NN32)cc1OC` (centres undefined)?
Dicer inh: -2

What do the screens show for `O=C(Nc1nccs1)Oc1ccccc1`?
Dicer inh: -0.05

What do the screens show for `CSC1=N/C(=C\c2ccc([N+](=O)[O-])s2)C(=O)N1CCOc1ccc(Cl)cc1`?
Dicer inh: -0.23

Results for Nc1nnc(SCC(=O)Nc2ccc(F)c(F)c2F)s1 ?
Dicer inh: -0.64

How did CCSC1=NCN(CCCC(=O)O)CN1 do in these assays?
Dicer inh: -0.51

How did CSc1nnc2c(n1)OC(c1ccc(N(C)C)cc1)Nc1ccccc1-2 (centres undefined) do in these assays?
Dicer inh: 23

What do the screens show for `Cc1ccccc1-c1ccnc2[nH]n(-c3ccccc3)c(=O)c12`?
Dicer inh: 0.56

Results for O=c1oc(-c2c(F)cccc2F)nn1-c1ccc(C(F)(F)F)cn1 ?
Dicer inh: -0.42

How did O=C(NNC(=O)c1ccc(Cl)cc1)Oc1ccccc1 do in these assays?
Dicer inh: -0.78

How did Cc1ccc(C)n1-c1ccc(N)cc1 do in these assays?
Dicer inh: -4

Results for N#CSCC(=O)n1c2ccccc2c2ccccc21 ?
Dicer inh: 1.4

How did COc1ccc(-c2nc3cc(N)ccc3o2)cc1OC do in these assays?
Dicer inh: 2.5

What do the screens show for `COc1cc(C(F)(F)F)c(C(=O)NCc2cccc(Cl)c2Cl)cn1`?
Dicer inh: -0.77

Results for COc1ccc(C2C(C(=O)OC3CCCCC3)=C(C)NC3=C2C(=O)CC(C)(C)C3)c(OC)c1 (centres undefined) ?
Dicer inh: 1.7

Results for CCN1CCN(CC(=O)c2c(C)[nH]c3ccccc23)CC1 ?
Dicer inh: 2.4

Results for Cc1nc(C)c(-c2csc(Nc3ccc(O)cc3)n2)s1 ?
Dicer inh: 6.1*

How did COc1ccc(C(Nc2ccccn2)c2ccc3ccc(C)nc3c2O)cc1 (centres undefined) do in these assays?
Dicer inh: -1.7

How did CC(O)CSc1nc2c(c(=O)n(C)c(=O)n2C)n1Cc1ccccc1 (centres undefined) do in these assays?
Dicer inh: 0.15

What do the screens show for `Nc1ccc(-c2nc3ccccc3o2)cc1`?
Dicer inh: 1.6
